Source: PubChem BioAssay AID686964 (The Scripps Research Institute Molecular Screening Center, 2013)
Hit rate of the full screen: of about 370,000 compounds, about 1,100 (0.3%) were called active. The full list was thinned out, with actives kept by preference. Values without a mark were called inactive. Rule as the data show it: active = inhibition above about 13%; inactive = the rest.

These compounds were tested against Methyl-CpG-binding domain protein 2 (Homo sapiens) (UniProt Q9UBB5) (assay: MBD2-DBD methyl-oligonucleotide interaction blockers – biochemical, TR-FRET, DNA-binding domain, human, primary screen (AID 686964)). Settings: MBD2 binding to methylated oligonucleotide, at 4.4 µM, hits give high values.
Chain of Methyl-CpG-binding domain protein 2 (Homo sapiens) (Q9UBB5 whole entry, looked up, the tested form may be a part): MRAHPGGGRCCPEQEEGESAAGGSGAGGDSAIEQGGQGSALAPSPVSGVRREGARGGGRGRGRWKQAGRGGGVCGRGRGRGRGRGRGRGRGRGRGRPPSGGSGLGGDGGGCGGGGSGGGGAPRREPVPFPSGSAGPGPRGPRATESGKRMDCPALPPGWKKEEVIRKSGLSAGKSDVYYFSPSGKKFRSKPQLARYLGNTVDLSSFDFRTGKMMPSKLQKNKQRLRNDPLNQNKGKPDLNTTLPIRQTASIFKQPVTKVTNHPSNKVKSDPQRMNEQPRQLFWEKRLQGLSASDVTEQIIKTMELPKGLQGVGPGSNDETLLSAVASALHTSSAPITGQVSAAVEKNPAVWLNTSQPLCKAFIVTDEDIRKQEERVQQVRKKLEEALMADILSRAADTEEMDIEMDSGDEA

Row | SMILES | inhibition
1 | COc1cc(/C=C/C(=O)n2cnc3ccccc32)cc(OC)c1OC | -1.66%
2 | CCCCCCCCN1C(=O)[C@@H](CC(=O)N2CCN(C(=O)OCC)CC2)C[C@@]2(C(=O)OC)C1=C[C@H](C1CCCC1)O[C@@H]2C | -0.47%
3 | C=CC1=C(C(=O)O)N2C(=O)[C@@H](NC(=O)/C(=N\OCC(=O)O)c3csc(N)n3)[C@H]2SC1 | 52.4% (active)
4 | O=C(NCc1cccs1)C1CCN(S(=O)(=O)c2ccccc2[N+](=O)[O-])CC1 | 0.44%
5 | CCCc1nnc(SCC(=O)N2C(C)CCCC2C)n1CC (configuration not stated) | 3.6%
6 | O=C(NS(=O)(=O)c1cccs1)[C@H]1O[C@@H](n2ccc(=O)[nH]c2=O)[C@H](O)[C@@H]1O | 3.05%
7 | CCCn1c(SCC(=O)Nc2c(C)cccc2C)nnc1C(C)C | 6.66%
8 | CC(C)CSc1nnc(-c2cccnc2)n1Cc1ccccc1 | -2.93%
9 | CC(OC(=O)CCC(=O)c1ccccc1)C(=O)Nc1ccc(F)cc1 (configuration not stated) | -0.7%
10 | N#Cc1ccccc1CN1C(=O)S/C(=C/c2cccn2-c2cccc(C(=O)O)c2)C1=O | 10.6%
11 | COc1nc(N(C)C)nc(N2CC(=O)N(CCNS(=O)(=O)c3ccc(C)cc3)C2=N)n1 | 15.6% (active)
12 | c1ccc2cc3c(NCCN4CCOCC4)ccnc3cc2c1 | 15.3% (active)
13 | CS(=O)(=O)N(C(=O)NC(=O)NC1CCS(=O)(=O)C1)C1CCCCC1 (configuration not stated) | 0.13%
14 | COC(=O)c1ccc2nc(-c3ccc(C)cc3)c(Cc3ccc(OC)cc3C)n2c1 | 7.16%
15 | Cc1ccccc1C(=O)N[C@H](C(=O)N1CCC[C@H]1C(=O)NCc1ccccc1)C(C)C | -4.41%
16 | CCOC(=O)CCP(=O)(O)C(O)(c1ccccc1)c1ccccc1 | 28.3% (active)
17 | CCn1cc(C(=O)N2CC(C)CC(C)C2)c(=O)c2cc(S(=O)(=O)N3CCCC3)ccc21 (configuration not stated) | -7.45%
18 | COC(=O)c1cccc(NC(=O)c2cccc(N3C(=O)CCC3=O)c2)c1 | 13.4% (active)
19 | O=C(NC1CCCCN(Cc2ccc(Cl)cc2)C1=O)c1ccc(Br)cc1 (configuration not stated) | -2.53%

Row | SMILES | inhibition
20 | COCCNC(=S)c1ccc(OC)cc1 | 0.26%
21 | COC(=O)c1ccc2nc(-c3ccc(F)cc3)c(Cc3ccc(C)cc3)n2c1 | 3.12%
22 | Cc1c(CC(=O)N2CCN(C(=O)C3COc4ccccc4O3)CC2)c(=O)oc2c(O)c(O)ccc12 (configuration not stated) | 13.6% (active)
23 | CCCCCN1CCCCC(NC(=O)C(C)CCC)C1=O (configuration not stated) | 0.39%
24 | O=C(CSc1nnc(COc2ccccc2)n1-c1ccc(Cl)cc1)Nc1ccc2c(c1)OCO2 | 3.27%
25 | CNC(=O)C[C@H]1C(=O)N(Cc2ccccc2)C[C@@H]1CSC | 3.38%
26 | CCN(C(=O)[C@@H](C1CC1)[C@@H](O)c1ccc2ccccc2c1)c1ccccc1 | 3.52%
27 | COCCNC(=O)c1cc2c(Br)ccc(Br)c2nc1N | 1.97%
28 | CCOC(=O)NC(C(F)(F)F)(C(F)(F)F)P(=O)(c1ccccc1)c1ccccc1 | -1.87%
29 | O=c1ccc2c(-c3ccccc3S(=O)(=O)O)c3ccc(O)c(O)c3oc-2c1O | 97.2% (active)
30 | O=C(NCCO)C(=O)NCC(c1ccc2c(c1)OCO2)N1CCN(c2ccc(F)cc2)CC1 (configuration not stated) | 0.87%
31 | Cc1c(C(=O)NCCN(C)C)oc2ccc(S(=O)(=O)N3CCCC3)cc12 | 4.85%
32 | O=C(Nc1c2c(nn1-c1ccccc1)CS(=O)(=O)C2)C1CCCC1 | 2.43%
33 | Cc1ccc(C(=O)Nc2ccc3c(c2)OCO3)cc1S(=O)(=O)N1CCCCC1 | 13.4% (active)
34 | Cc1cc(Cl)ccc1N1C(=O)CC(SCCC(=O)O)C1=O (configuration not stated) | 2.13%
35 | CCOC(=O)C(=O)N(Cc1ccccc1)c1ccccc1C(=O)Nc1cc(OC)ccc1OC | 1%
36 | C[C@H]1[C@H](NC(=O)c2cccc(N(C)C)c2)CC[C@@]23CCCN2C(=O)CCC[C@@H]13 | -0.56%
37 | COc1ccc(Cn2cc(CN3[C@@H](CC(C)C)COc4cc(Br)ccc4S3(=O)=O)nn2)cc1 | 0.36%
38 | CCOC(=O)C1CCN(C(=O)C(C)(C)NC(=O)Nc2ccc(F)c(F)c2)CC1 | -0.53%

Row | SMILES | inhibition
39 | COC(=O)c1cn(C)c2ccc(S(=O)(=O)N3CC(C)CC(C)C3)cc2c1=O (configuration not stated) | 21.1% (active)
40 | O=C1/C(=C\c2ccc([N+](=O)[O-])cc2)CS(=O)(=O)C/C1=C/c1ccc([N+](=O)[O-])cc1 | -5.61%
41 | C[C@H](C(=O)N(C)c1ccccc1)[C@@H](O)c1ccc(Cl)cc1 | -1.32%
42 | COC(=O)C[C@@H]1CC[C@@H]2[C@@H](COc3ccc(NC(=O)Nc4ccc(F)c(F)c4)cc3C(=O)N2C)O1 | -6.09%
43 | COCCN1CCN(C(=O)c2cc(COc3ccc(F)cc3Cl)on2)CC1 | 2.22%
44 | CN(C)CCNC(=O)c1ccc(Cl)c2cc3ccccc3nc12 | 51.2% (active)
45 | CNC(=O)Nc1cc(C(C)(C)C)no1 | 3.32%
46 | COC(=O)CN1C(=O)N/C(=C/c2ccc(OC)c(C)c2OC)C1=O | -3.97%
47 | O=C(O)CCn1c(O)c(C=C2N=c3ccccc3=N2)sc1=S | -4.63%
48 | COC(CNC(=O)[C@H](Cc1ccccc1)NC1(C(=O)NC2CCCCC2)CCCCC1)OC | 6.86%
49 | CCn1c(SCC(=O)Nc2ccc(Br)cc2)nc2sc3c(c2c1=O)CCN(C)C3 | 0.05%
50 | Brc1ccc(-c2n(-c3ccccn3)c3ccccc3[n+]2-c2ccccn2)cc1 | 27.6% (active)
51 | Cc1c(C=O)n(C)n(-c2ccccc2)c1=O | 14.6% (active)
52 | COC(=O)Cc1ccc(OC2(C)CCN(Cc3ccc4c(c3)OCCO4)C2)cc1 (configuration not stated) | 5.04%
53 | Cc1cccc(NC(=O)C[C@H]2CC[C@H]3[C@@H](COc4ccc(NC(=O)Nc5ccccc5)cc4C(=O)N3C)O2)c1 | 14.6% (active)
54 | Cc1cc(C)c(S(=O)(=O)Nc2c(C)n(C)n(-c3ccccc3)c2=O)cc1[N+](=O)[O-] | -5.79%
55 | O=S(=O)(c1ccc(Br)cc1)n1ccc2ccccc21 | -0.04%
56 | Cc1cc2c(nc1C)CCCN2C | -0.93%
57 | Cc1ccc(NC(=O)C2CC(=O)N(c3ccc4c(c3)OCCO4)C2)cc1S(=O)(=O)N1CCCCCC1 (configuration not stated) | 2.94%
